Compounds without any hit were thinned out: in the full panel of roughly 83,000, 20% have a hit.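 How to read the values: 0–100, growth inhibition (40 = 60% inhibited); 0, no net growth; -100 to 0, cell death (-40 = 40% of starting cells died; -100 = all dead).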 Unmarked numbers belong to inactive results. Active and inactive are the calls of the source. The calls were made as follows: active = growth percent below 10; inactive = the rest.
Tests used:
Experiment in all cases: NCI-60 one-dose screen, 48 h (100 = growth as untreated, 0 = no growth, -100 = all killed)
Settings in all cases: 10 µM unless noted
[1] = system: NCI-H23 lung
[2] = system: NCI-H226 lung
[3] = system: NCI-H322M lung
[4] = system: HOP-62 NSCLC
[5] = system: NCI-H460 lung
[6] = system: HOP-92 NSCLC
[7] = system: NCI-H522 lung
[8] = system: A549/ATCC NSCLC
[9] = system: 786-0 renal
[10] = system: DU-145 prostate
[11] = system: K-562 leukemia
[12] = system: MALME-3M melanoma
[13] = system: MDA-MB-231 breast
[14] = system: RXF 393 renal
[15] = system: SF-268 CNS
[16] = system: SF-295 CNS
[17] = system: SF-539 CNS
[18] = system: UACC-257 melanoma
[19] = system: M14 melanoma
[20] = system: COLO 205 colon

Row | SMILES | growth [1] | growth [2] | growth [3] | growth [4] | growth [5] | growth [6] | growth [7] | growth [8] | growth [9] | growth [10] | growth [11] | growth [12] | growth [13] | growth [14] | growth [15] | growth [16] | growth [17] | growth [18] | growth [19] | growth [20]
1 | COc1cc(/C=C/C(=O)c2cccc(Nc3nc(Nc4ccccc4)nc(Nc4ccccc4)n3)c2)cc(OC)c1OC | 40.7% | 68.6% | 87.2% | 74.6% | 59.9% | -48.2% (active) | 87.8% | 59.5% | 65.1% | 60.9% | 24.1% | 69% | 56% | -32.4% (active) | 73.4% | 72.9% | 78.7% | 106% | 78.5% | 
2 | COc1ccc2nc3ccc(OC)cc3c(SCCCN)c2c1 | 74.5% | 97.8% | 114% | 79.8% | 110% | 43.6% | 57.7% | 79.6% | 49% | 19.8% | -33.6% (active) | 95% | 102% | 49.1% | 94.1% | 95.9% | 108% | 105% | 81% | 
3 | COc1ccc(/C=C2\C(=O)N=C3N2NC(c2cc(Br)ccc2O)C=C(C)N3c2ccccc2)cc1 (configuration not stated) | 94.7% | 85.1% | 97.3% | 108% | 104% | 93.6% | 95.1% | 96% | 101% | 104% | 97.3% | 92.2% | 92.8% | 97.7% | 100% | 101% | 99.9% | 96.7% | 98.8% | 
4 | COc1ccc(/C=N/C2=C(C#N)C(c3cccc(Cl)c3)c3c(ccc4ccccc34)O2)cc1 (configuration not stated) | 53.5% | 36% | 62.7% | 49.5% | 16.8% | 44.8% | 3.61% (active) | 44.9% | 19.8% | 55.7% | 11.1% | 44.5% | 38% | 26.5% | 45.9% | 21.8% | 7.29% (active) | 62.6% | 15.6% | 31.3%
5 | COc1cc(-c2nc(SCC(C)C)nc(Nc3cccc4ccccc34)c2C#N)cc(OC)c1OC | 102% | 82.5% | 101% | 87.2% | 82.3% | 92.9% | 89.2% | 88.4% | 103% | 94.4% | 57% | 87.7% | 57.1% | 119% | 92.6% | 101% | 101% | 106% | 103% | 95.3%
6 | O=C(Nc1ccc(NC(=O)c2cc(=O)[nH]c3ccccc23)cc1)Nc1cccc(C(F)(F)F)c1 | 62.3% | 87.9% | 62.5% | -7.24% (active) | 15.3% | 42.6% | 72.3% | 86.3% | 99.3% | 76.2% | 53% | 31.7% | 26.7% | 108% | 50.7% | 74.5% | 50.1% | 80.5% | 69.9% | 
7 | Fc1ccc2[nH]cc(-c3nonc3-c3c[nH]c4ccc(Br)cc34)c2c1 | 24.4% | 53.6% | 35.9% | 9.17% (active) | 1.22% (active) | 22.4% | -12.1% (active) | 19.5% | 23.5% | 42% | 4.21% (active) | 21.2% | -20.2% (active) | 77.3% | 38.2% | 9.73% (active) | 16.7% | 42.7% | -5.26% (active) | -45.5% (active)
8 | N#Cc1c(-c2ccc(Cl)cc2)nc(NN=Cc2cccc(O)c2)nc1N1CCOCC1 | 100% | 92.9% | 86.3% | 87.8% | 77.9% | 63.3% | 74.8% | 72.7% | 64.3% | 63.4% | 45.1% | 104% | 95.9% | 24.1% | 81.9% | 97.1% | 67.8% | 86.5% | 66.6% | 85.7%
9 | O=C(OCc1ccc2c(Cl)cc(Cl)c(O)c2n1)n1cncn1 | 44.5% | 59.1% | 50.4% | 27.5% | 19.9% | 49.4% | 51.4% | 22.1% | 45.7% | 38.7% | 18.2% | 33% | 59.6% | 45.9% | 24.1% | 20% | 15.7% | 41.2% | 20.4% | 
10 | O=C1c2cc(Cl)ccc2S(=O)(=O)c2c(NCCCNCCO)nc3ccccc3c21 | 25.7% | 27.4% | 73.8% | 42.3% | 22.5% | -66% (active) | -77.1% (active) | 43.3% | 2.5% (active) | -24.7% (active) | 0.0837% (active) | -81.4% (active) | -70.7% (active) | -36.5% (active) | 31.8% | 40.6% | -18% (active) | 10.3% | -37.9% (active) | -81.2% (active)
11 | CCOP(=O)(OCC)c1nc(-c2ccccc2)oc1NCc1cccnc1 | 102% | 104% | 106% | 100% | 107% | 114% | 92.8% | 104% | 104% | 107% | 102% | 100% | 108% | 110% | 104% | 106% | 96.2% | 109% | 111% | 
12 | O=C(c1ccccc1)C1C(=O)N2C(=S)N(c3ccccc3)C(=O)C2C1c1ccc(Cl)cc1 (configuration not stated) | 88.2% | 74.5% | 94.6% | 93.4% | 86.8% | 91.3% | 94% | 101% | 100% | 109% | 99.1% | 88.1% | 90.4% | 90.4% | 97.5% | 94.2% | 98% | 101% | 96.3% | 
13 | COc1ccc2c(O)c(/C=C3\N=Nc4ncccc43)oc2c1C[C@H]1CCNC[C@H]1F | -3.41% (active) | 1.06% (active) | 9.44% (active) | 5.59% (active) | -26% (active) | 25.7% | -13.5% (active) | 0.136% (active) | -18.6% (active) | 7.19% (active) | 1.73% (active) | -21.6% (active) | -6.95% (active) | -44.4% (active) | -5.68% (active) | 18.9% | -29.9% (active) | -6.32% (active) | -40.9% (active) | -51.8% (active)
14 | O=[N+]([O-])c1ccc(S(=O)(=O)N2CCN(C3=NS(=O)(=O)c4ccccc4N3c3ccccc3)CC2)cc1 | 87.2% | 104% | 99.6% | 99.7% | 115% | -0.794% (active) | 94.5% | 96.3% | 96.7% | 117% | 84.9% | 106% | 99.2% | 91.7% | 101% | 91.2% | 103% | 101% | 113% | 
15 | CC(C)=NNc1ccccn1 | 68% | 40.9% | 19.4% | 32.8% | 30% | 40.4% | 25.5% | 35.1% | 61.7% | 48.4% | 59.2% | 48.5% | 36.4% | 69.8% | 43.7% | 67.6% | 43.5% | 11.9% | 35.8% | 3.92% (active)
